# Assay outcomes from PubChem BioAssay.
# IDH1 R132H inh = qHTS for Inhibitors of mutant isocitrate dehydrogenase 1 (IDH1): qHTS; Isocitrate dehydrogenase [NADP] cytoplasmic (Homo sapiens), O75874; IDH1-R132H enzyme, NADPH consumption, diaphorase/resazurin fluorescence; Potency, µM (series often up to 76.6 µM), inactives show at the top dose activity change, negative = inhibition, hits mostly inhibitors; 0.093% of 390,000 active; note: potency is the fitted concentration of half-maximal effect; % is set by controls: 0 for no effect and ±100 for the full control effect; nearly all actives have a fitted effect of over 65% in size
#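 IDH1-R132H (0.5 ug/mL dispensed) in pH 7.5 Tris buffer was preincubated 30 min with compound, then given a substrate mix of 0.016 mM NADPH and 2 mM alpha-KG for 80 min at room temperature; remaining NADPH was read by diaphorase/resazurin fluorescence.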
# LDHA inh = qHTS assay for inhibitors of human lactate dehydrogenase; L-lactate dehydrogenase A chain (Homo sapiens), P00338; purified LDHA, NADH/diaphorase-resazurin fluorescence; hits give low values; activity change, % (values are at about 110 or 230 µM); 0.15% of 480,000 active; in the data active = activity change below about -30%; inconclusive = mostly about -25% to -30%;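 note: plate controls were DMSO wells for no effect and wells without enzyme for full effect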
#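 Remaining NADH was detected by diaphorase (0.133 mg/mL) converting 37 µM resazurin to fluorescent resorufin, read at 0 and 20 minutes. The preceding 5-minute room-temperature reaction used 2 nM LDHA, 0.2 mM sodium pyruvate and 0.06 mM NADH at pH 7.4.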
# PINK1 modulator = A Quantitative High throughput Screen to Identify Chemical Modulators of PINK1 Expression; PINK1 immunofluorescence, high-content cytometry, 24 h; Potency, µM (doses to about 76.6 µM), for inactives: at the highest dose activation (PINK1 increase), hits mostly activators; 0.2% of 410,000 active; AID 624263, 2012; active = well fitted activation curve with a large enough effect; inconclusive = small, poorly fitted or top-dose-only effect; cell line not stated here; note: potency is the fitted concentration of half-maximal effect; % of control where 0% means no effect; nearly all actives have a fitted effect of over 65% in size
#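 PINK1 protein level read as immunofluorescence by microplate cytometer in a fixed, stained stable cell line after 24 h exposure to five compound concentrations, with CCCP as control.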
# Vif-A3G inh = qHTS for Inhibitors of Vif-A3G Interactions: qHTS; DNA dC->dU-editing enzyme APOBEC-3G (Homo sapiens), Q9HC16; HeLa A3G-eYFP + Vif (tagged APOBEC3G with the HIV-1 protein that degrades it), YFP fluorescence, overnight; Potency, µM (series often up to 46.1 µM), for inactives: at the highest dose activity, negative = active, usual class: inhibitors; 0.076% of 410,000 active; note: potency is the fitted concentration of half-maximal effect; % is set by controls: 0 for no effect and ±100 for the full control effect; nearly all actives have a fitted effect of over 60% in size
#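 Read-out is eYFP fluorescence (Ex 488/Em 500-530) from Vif-expressing HeLa A3G-eYFP cells; more signal means A3G escaped Vif-mediated degradation. Cells plated overnight, compound pinned in, incubated overnight at 37 deg C.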
# PTHR1 agonist = qHTS for PTHR1 Agonists: Primary Screen; Potency, µM (series often up to 115 µM), without a hit: at the highest dose activation, usual class: activators; 0.075% of 410,000 active; AID 743266, 2014; Parathyroid hormone/parathyroid hormone-related peptide receptor (Homo sapiens), Q03431; HEK293 GP2 PTHR1 cells, GloSensor cAMP luminescence, 1 h; note: potency is the fitted concentration of half-maximal effect; nearly all actives have a fitted effect of over 55% in size
# Target sequence (Q03431 whole entry, looked up): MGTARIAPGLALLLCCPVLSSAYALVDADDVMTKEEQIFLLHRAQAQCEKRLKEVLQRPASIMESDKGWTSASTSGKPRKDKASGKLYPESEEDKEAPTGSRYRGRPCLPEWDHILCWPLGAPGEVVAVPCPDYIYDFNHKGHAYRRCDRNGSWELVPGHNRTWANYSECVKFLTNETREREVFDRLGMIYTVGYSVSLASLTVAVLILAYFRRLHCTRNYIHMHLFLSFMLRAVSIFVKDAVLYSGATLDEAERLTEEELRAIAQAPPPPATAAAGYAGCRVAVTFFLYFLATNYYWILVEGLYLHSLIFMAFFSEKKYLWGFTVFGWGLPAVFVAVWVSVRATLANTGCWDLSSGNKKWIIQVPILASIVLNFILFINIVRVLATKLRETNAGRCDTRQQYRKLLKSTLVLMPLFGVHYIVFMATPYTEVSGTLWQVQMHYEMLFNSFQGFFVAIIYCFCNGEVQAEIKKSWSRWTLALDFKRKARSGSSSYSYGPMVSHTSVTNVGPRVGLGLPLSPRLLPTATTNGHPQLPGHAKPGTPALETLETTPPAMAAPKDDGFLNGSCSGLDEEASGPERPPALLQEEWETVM
#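 HEK-293-derived GP2 cells expressing PTHR1 and a GloSensor cAMP reporter, 3,000/well, plated overnight, given luciferin plus IBMX (each 0.5 mM as added) for 1 h at 37 °C, then compound for 1 h at 37 °C. Luminescence was read after 15 min at room temperature.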
# Vif-A3F inh = qHTS for Inhibitors of Vif-A3F Interactions: qHTS; HeLa A3F-eYFP + Vif (tagged APOBEC3F with the HIV-1 protein that degrades it), YFP fluorescence increase; Potency, µM (titrated, usually from 46.1 µM), without a hit: at the highest dose activity, negative = active; 0.2% of 390,000 active; note: potency is the fitted concentration of half-maximal effect; % of control where 0% means no effect; nearly all actives have a fitted effect of over 65% in size
#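 HeLa cells stably expressing A3F-eYFP plus Vif, plated and incubated overnight at 37 deg C, then exposed to compounds overnight at 37 deg C. Blocked degradation read as raised yellow fluorescence (Ex 488/Em 500-530).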
# * marks the source's active call; other numbers are inactive results; i = inactive; u = inconclusive; x = no result given; [ ] = remark or other dose. In the library only some 0.59% were active in any assay of this set; here they are far more common. Unless noted, calls come from the whole dose curve; as a rule, active = well fitted curve in the direction sought with a large enough effect; inconclusive = small, poorly fitted or top-dose-only effect, or another doubt; inactive = no such curve, though single readings can be large; an effect the other way counts as inactive or inconclusive.
SMILES,IDH1 R132H inh,LDHA inh,PINK1 modulator,Vif-A3G inh,PTHR1 agonist,Vif-A3F inh
COc1ccc(NC(=O)C2CC(=O)Nc3nc4ccccc4n32)c(OC)c1 (stereo not drawn),x,2,x,x,x,x
N#CC(C#N)=C1C=CC=CN1/C(=C\c1ccco1)C(=O)c1ccccc1,6%,1,-1%,u,-31%,20µM*
O=C(Cc1cccs1)N=Nc1c(O)[nH]c2ccccc12,-9%,-1,0%,-1%,-6%,1%
Cc1ccc(NC(=O)Cn2c(O)c(N=NC(=O)c3ccncc3)c3ccccc32)cc1,1%,-5,7%,0%,i,4µM*
O=C(CNCCN1CCOCC1)Nc1ccccc1Sc1ccccc1,11%,-31*,0%,-6%,i,7%
COc1cccc(C2=C(C(C)=O)Sc3nncn3N2C(C)=O)c1,u,-17,0%,3%,i,-10%
COc1ccc(/C=N/NC(=O)c2cccnc2)cc1CSc1ccccn1,1%,-1,8%,7.1µM*,i,-3%
COc1ccccc1NC(=O)c1ccc(NC(=O)c2nn(C)c(=O)c3ccccc23)cc1,x,-1,x,x,x,x
Cc1cc(C)c2oc(C(=O)N(Cc3cccs3)c3ccccn3)cc(=O)c2c1,x,1,x,x,x,x
CCOC(=O)C1=C(COc2ccc(C)cc2)NC(=O)NC1c1cc(C)ccc1C (stereo not drawn),-3%,2,3%,-1%,i,-7%
COc1ccc(C(=O)Nc2cc3c(cc2N2CCCCC2)n(C)c(=O)n3C)cc1OC,46µM*,-1,5%,-13%,-2%,7%
CCCN1CCc2c(sc(NC(=O)c3ccc(S(=O)(=O)N4CCN(C(=O)OCC)CC4)cc3)c2C(N)=O)C1,-9%,-4,0%,u,-11%,10µM*
Cc1nonc1NC(=O)CSc1nc2c(C)cccc2cc1C#N,10%,-2,45µM*,u,i,7.9µM*
CCc1cc(C(=O)c2ccc(OC)cc2)c(NC(=O)CN2CCCCC2)s1,-7%,1,3%,-2%,i,8%
O=C(Nc1c(Cl)cccc1Cl)c1cc(=O)n(Cc2ccccc2)c(=O)[nH]1,0%,-2,10µM*,-7%,-12%[57.5 µM],-2%
O=c1[nH]c(NCc2ccco2)nnc1Cc1ccccc1Cl,2%,-16,9%,13µM*,-81%,x
Cc1cccc(C)c1Nc1sc(C(=O)c2ccccc2)c(N)c1C(=O)Nc1ccc(F)cc1,-21%,4,45µM*,-6%,-35%,-20%
Cn1cnc2c1c(=O)n(Cc1cccc(F)c1)c(=O)n2C,3%,-1,1%,2%,i,4%
CN(C)c1ccc(NC(=O)Cn2c(SCc3ccc(F)cc3)nc3cccnc32)cc1,-2%,0,6%,5%,50µM*,-1%
COc1ccc(NC(=O)c2sc3nc(-c4cccnc4)ccc3c2N)cc1OC,3%,-4,2%,u,i,5.6µM*
C[C@@H]1CN([C@H](C)CO)C(=O)CCCn2cc(nn2)CO[C@H]1CN(C)S(=O)(=O)c1ccc2ccccc2c1,-4%,-34*,0%,-8%,-19%,-1%
COc1cccc(-c2coc3c(C)c4oc(=O)c(CC(=O)O)c(C)c4cc23)c1,-4%,-8,-1%,2%,-1%,-1%
Cc1ccc(OCCOCCN2CCN(C)CC2)c([N+](=O)[O-])c1,3%,-46*,1%,1%,-20%,1%
O=C(c1ccc(Cl)cc1Cl)N(CCS(=O)(=O)N1CCCCC1)Cc1ccncc1,x,0,x,x,x,x
COc1ccccc1CNc1nc(-c2ccc(C)cc2)cs1,x,4,x,x,x,x
SMILES,IDH1 R132H inh,LDHA inh,PINK1 modulator,Vif-A3G inh,PTHR1 agonist,Vif-A3F inh
COc1ccc(C(C(=O)NC2CCCC2)N(C(=O)c2snc(C(N)=O)c2N)c2ccccc2OC)cc1OC (stereo not drawn),-7%,2,2%,1%,-5%,-1%
On1onc2c3cc(-c4ccccc4)nc3ccc21,20%,-3,12%,3.5µM*,-27%,u
Cc1c(-c2ccc(Cl)cc2)nc2ccccc2c1C(=O)NC1CCCCCC1,x,5,x,x,x,x
O=C(O)c1ccccc1C(=O)Nc1ccc(Br)c(C(F)(F)F)c1,4%,1,-1%,4%,i,-2%
COc1cccc(N=Cc2c(O)n(-c3cccc(C)n3)c(=O)c3ccccc23)c1,4%,12,3%[38.3 µM],0%,-18%[57.5 µM],3%
CCOC(=O)c1c(C)c(C(=O)Nc2ccc(N(C)C)cc2)c(C)n1CC,1%,0,11µM*,-29%,i,2%
COc1cc(C2c3c(-c4cc(Cl)c(C)cc4O)n[nH]c3C(=O)N2Cc2ccco2)ccc1O (stereo not drawn),x,-7,x,x,x,x
COc1cc(/C=C(/C#N)C(=O)NCCCc2ccccc2)ccc1OCC(=O)O,18%,-34*,0%,3%,22%,-14%
Cc1ccc(C)c(OCCn2cc(C(=O)O)c3ccccc32)c1,33µM*,-12,-2%,-9%,-16%,-1%
Fc1ccc(CCNC(=S)Nc2ccc(Oc3ccccc3)cc2)cc1,x,-3,x,x,x,x
N#Cc1cccc(NC(=O)CCc2ncc(-c3ccccc3Cl)o2)c1,x,3,x,x,x,x
Cc1cc(C)c(OCC(=O)Nc2ccccc2N2CCCC2=O)c(C)c1,x,0,x,x,x,x
N#C/C(=C/c1ccc(N2CCOCC2)o1)c1ccc(Cl)cc1,4%,14,13µM*,7.1µM*,i,u
O=C(O)CN1C(=O)/C(=C/c2ccc(-c3cccc(Cl)c3)o2)SC1=S,x,-63*,x,x,x,x
CC(=O)Nc1ccc(S(=O)(=O)N2CCCc3ccccc32)cc1,2%,2,3.2µM*,u,i,-4%
CCCn1nc(-c2ccccc2)c2nc3ccccc3nc21,6%,-9,10%,-13%,i,u
CCC(C)n1c(NC(=O)c2ccccc2)c(C#N)c2nc3ccccc3nc21 (stereo not drawn),3%,19,u,u,-13%,32µM*
Cc1ccc(C2C=C(c3ccccc3OC(F)F)Nc3ncnn32)cc1 (stereo not drawn),2%,-4,-2%,-8%,-34%,6%
Cc1oc(-c2ccccc2)nc1CC(=O)Nc1ccccc1I,x,7,x,x,x,x
NC(=O)c1ccc(NCC2CCCO2)c([N+](=O)[O-])c1 (stereo not drawn),2%,3,-1%,-4%,-54%,-23%
O=C(/C=C/c1ccccc1O)c1ccc2ccccc2c1,x,-2,x,x,x,x
COc1ccc(S(=O)(=O)Nc2ccccc2-c2nc3ccccc3[nH]c2=O)cc1,1%,-4,8%,u,-71%,3.5µM*
O=c1c2ccccc2sn1-c1ccc(F)cc1,-12%,-31*,2%,-9%,i,-3%
Cn1c(C=O)c(C#CC(C)(C)O)c2ccccc21,-20%,-5,1%,-4%,-19%,0%
